# Bioassay records deposited in PubChem by several laboratories.
# A selection: hits, their analogues and other compounds. The true share with any hit is near 0.5%.
# Tat transport – blocks Tat-dependent protein export in E. coli; E. coli MC4100 TorA-mCherry Tat export, fluorescence; inhibition, % at 10 µM; 340,000 tested, 0.036% active; AID 488895;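 active = mean replicate inhibition at least 50% and at least half of replicates individually reaching 50%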;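 also: exported cargo escapes ClpAP degradation while cytoplasmic cargo is degraded and loses fluorescence; 0% = median of neutral control wells and 100% = median of NaSCN control wells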
# E coli growth-1 – counter-screen for AddAB inhibitors: E. coli growth inhibition | 330,000 tested, 0.27% active | inhibition, % at 11.9 µM | E. coli V3065 growth, OD600 absorbance, 18 h;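 active = inhibition above the campaign's mean inhibition across all tested compounds plus 3 SD, cut at about 9.9% in these data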;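 also: uninfected addAB+ strain grown without phage in ampicillin broth; 0% = DMSO wells and 100% = ciprofloxacin 0.95 µg/ml wells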
# AddAB inh – less growth of phage-infected E. coli with AddAB; inhibition, % at 11.9 µM; 330,000 tested, 0.29% active; E. coli expressing H. pylori AddAB, absorbance growth; in the data active = inhibition above about 12%;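 also: 0% = vehicle wells of infected cells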
# phage Ecoli inh – E. coli growth loss with phage present | growth absorbance | inhibition, % at 11.9 µM | 360,000 tested, 0.26% active; in the data active = inhibition above about 11%
# E coli growth-2 – inhibitors of Escherichia coli growth | OD600, 23 h; active compounds read low | OD600 absorbance (test concentration not listed) | 330,000 tested, 0.21% active;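 active = OD600 absorbance below the run mean of sample wells minus 3.6 SD, in any replicate, cut at about 0.56 in these data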
# RecBCD conf – growth loss of phage-infected V66 E. coli, RecBCD confirmation screen; 890 tested, 45% active; shares compounds with phage Ecoli inh; E. coli V66 + T4 2- phage, growth OD; inhibition, % at 11.9 µM;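 active = mean inhibition over triplicates exceeding the hit threshold derived in the original primary screen, cut at about 11% in these data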
# Ecoli viability – counter-screen for RecBCD inhibitors: inhibitors of bacterial viability; AID 651983; inhibition, % at 11.9 µM; 890 tested, 29% active; E. coli viability, absorbance (OD) growth; shares compounds with phage Ecoli inh; in the data active = inhibition above about 20%;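 also: E. coli strain V66 grown with compound alone and no phage infection; 0% = bacteria with DMSO vehicle only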
# AddAB phage OD – growth loss of phage-infected AddAB E. coli, RecBCD counter-screen; shares compounds with phage Ecoli inh; E. coli expressing H. pylori AddAB + T4 phage, OD growth; gene 2 mutant T4, recBCD-deleted host; inhibition, % at 11.9 µM; 890 tested, 45% active; AID 651984;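 active = mean inhibition above the solvent-only control wells' mean plus 3 SD, cut at about 22% in these data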;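 also: higher means less bacterial growth from phage killing when AddAB is blocked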
# * marks the source's active call; other numbers are inactive results; . = not tested or not shown.
SMILES,Tat transport,E coli growth-1,AddAB inh,phage Ecoli inh,E coli growth-2,RecBCD conf,Ecoli viability,AddAB phage OD
CC1CN=C(N(C)C)N1CCC1CCCCC1 (stereo unspecified),.,.,.,.,0.658,.,.,.
Nc1nc(N)c2cc(S(=O)(=O)c3cccc(C(F)(F)F)c3)ccc2n1,.,.,.,23.5*,.,31.5*,27.3*,58.8*
COc1ccc(C)c2sc(=NC(=O)c3ccccc3)n(C)c12,-9.5,-0.2,-3.7,99.8*,0.78,-1.3,0.7,0.9
COc1ccc(C2C=CCN(C(=O)C3CC3)C(C)C(=O)N2Cc2ccc(F)cc2)cc1 (stereo unspecified),.,.,.,.,0.671,.,.,.
COc1ccc(-c2coc3cc(OC4OC(CO)C(O)C(O)C4O)c(OC)cc3c2=O)cc1 (stereo unspecified),.,.,.,.,0.67,.,.,.
CC(C)C(CCNC1CCN(C)CC1)c1ccc(Cl)cc1 (stereo unspecified),-21.1,-1.7,1.7,2.9,0.632,.,.,.
COc1ccc(NC(=O)c2cccc(Cn3cc(Br)c([N+](=O)[O-])n3)c2)c(C)c1,-17.6,-1.6,1.7,2.0,0.642,.,.,.
FC(F)(F)c1cc(C(F)(F)F)c2ccc(N3CCN(c4ccc(Cl)cc4)CC3)nc2n1,-8.0,0.8,1.5,1.2,0.746,.,.,.
CC(C)C(Nc1ccc(S(=O)(=O)N2CCOCC2)cc1[N+](=O)[O-])C(=O)OCC(N)=O (stereo unspecified),.,.,.,.,0.672,.,.,.
NC(=S)NN=Cc1cc(-c2cccc(N)c2)ccn1,.,.,.,21.2*,.,13.8*,16.0,31.7*
CC(=NNC(=S)N1CCC1)c1ccccn1,0.4,.,.,40.6*,.,43.0*,52.4*,41.4*
CC(C)NC(=O)N(C)CC1Oc2ccc(NS(=O)(=O)c3ccccc3)cc2C(=O)N(C(C)CO)CC1C (stereo unspecified),.,.,.,.,0.702,.,.,.
CCN1/C(=C/c2ccc3cc(C)ccc3[n+]2CC)Sc2cc(C)c(C)cc21,-8.3,.,.,12.0*,0.25*,9.7,9.1,26.7*
Oc1cccc2cc(Nc3ccccc3)cnc12,.,.,.,22.7*,.,16.0*,19.2,25.1*
C/C(CC(=O)Nc1ccccn1)=N\NC(=O)c1ccccc1O,0.9,8.9,9.7,19.3*,.,8.6,10.0,12.4
O=C1C2C(c3cccc(C=Cc4ccccc4)c3)CC=CC2C(c2ccc3ccccc3c2)N1Cc1ccccc1 (stereo unspecified),.,.,.,.,0.709,.,.,.
O=c1ccc2cc3c([nH]c4ccc(Br)cc43)oc-2c1O,3.5,8.5,8.3,14.0*,0.704,6.1,8.1,16.7
O=C(N/N=C/c1cc2c3c(c1O)CCCN3CCC2)c1ccccc1O,-5.7,.,.,24.9*,.,10.4,14.1,14.4
Cc1ccc2ccc(C(Nc3ccccc3)c3ccccc3)c(O)c2n1 (stereo unspecified),.,.,.,12.5*,.,3.2,5.0,11.5
CCCCCCCCn1c2c(c(=N)c3ccccc31)CCC2,-0.6,.,.,7.8,0.592,.,.,.
O=C(Nc1ccc(Cc2ccncc2)cc1)c1cccc([N+](=O)[O-])c1,5.0,1.6,2.0,2.8,0.673,.,.,.
Nc1nc(=S)c2ncn(C3OC(CO)CC3O)c2[nH]1 (stereo unspecified),-2.8,.,.,11.5*,.,11.9*,11.1,37.8*
CCn1c(C)cc(C(=O)COC(=O)CNC(=O)c2ccco2)c1C,.,.,.,11.4*,.,5.8,10.3,3.4
Oc1c(C(Nc2ccccn2)c2cccnc2)cc(Cl)c2cccnc12 (stereo unspecified),2.3,10.3*,11.8,17.5*,0.675,1.9,4.9,17.3
